DRD3 agonist = agonists of human D3 dopamine receptor; P35462; D3R DiscoveRx beta-arrestin cells, luminescence, 90 min; max activation, %; 410,000 tested, 0.58% active; AID 652048; in the data active means max activation above about 30%
Target sequence (P35462 whole entry, looked up): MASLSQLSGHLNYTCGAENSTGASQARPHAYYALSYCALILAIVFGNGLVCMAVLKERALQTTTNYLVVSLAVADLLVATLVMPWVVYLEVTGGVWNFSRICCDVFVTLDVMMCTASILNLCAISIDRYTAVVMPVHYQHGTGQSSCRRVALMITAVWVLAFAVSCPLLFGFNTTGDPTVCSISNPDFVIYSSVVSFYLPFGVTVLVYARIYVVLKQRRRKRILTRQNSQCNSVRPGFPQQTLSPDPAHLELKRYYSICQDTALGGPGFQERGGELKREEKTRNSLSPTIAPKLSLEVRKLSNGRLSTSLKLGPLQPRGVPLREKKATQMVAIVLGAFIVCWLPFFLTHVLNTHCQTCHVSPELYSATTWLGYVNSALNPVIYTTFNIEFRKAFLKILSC
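Cells at 1500/well, incubated overnight, then treated with pinned compounds (dopamine as control) for 90 min at 37 degrees C. DiscoveRx reagent added for 30 - 60 minutes at room temperature; luminescence read.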
B2AR arrestin = recruits beta-arrestin to the human beta2-adrenergic receptor | P07550 | beta-arrestin recruitment to beta2AR, cell-based reporter | Potency, µM (doses to about 46.1 µM), most hits filed as activators | 330,000 tested, 0.02% active; active means well fitted activation curve with a large enough effect; inconclusive means small, poorly fitted or top-dose-only effect; further: nearly all actives have a fitted effect of over 65% in size
Giardia killer = kills Giardia lamblia | Giardia lamblia trophozoite viability | 340,000 tested, 0.15% active | AID 540267 | activity change, % at 7.66 µM, hits read low; in the data active means activity change below about -80%; inconclusive means between about -30% and that limit;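 further: parasites exposed to compound for two days anaerobically before the ATP read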
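Luminescence from cellular ATP indicates surviving trophozoites (100 cells/well) following 48 hrs anaerobic compound treatment at 37 deg C; signal develops 15-30 min at room temperature.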
DRD3 antagonist = D3 dopamine receptor (human) antagonism. max response, negative = inhibition, %. D3R cells, DiscoveRx beta-arrestin luminescence, antagonist mode; hits give low values. 360,000 tested, 2.5% active; in the data active means max response below about -50%; inconclusive means no clear call, values can overlap the other calls
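Cells expressing the human receptor were seeded at 1500 cells/well, incubated overnight at 37 degrees C in 5% CO2, then exposed to library compounds with dopamine controls for 90 minutes at 37 degrees C before luminescent detection.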
Each line names hits and unclear results; the compound was inactive in the other large screens. Hits are enriched below; roughly 2.8% of the tested compounds scored in any of these assays.

C#CCOCCOCCOCCNc1nc(N2CCN(C(=O)CCCCCCCCCCNC(=O)[C@@H](CCC(=O)O)n3cc(CCCCCN)nn3)CC2)nc(N2CCN(C(=O)CCCCCCCCCCNC(=O)[C@H]([C@@H](C)CC)n3cc(CCCCCN)nn3)CC2)n1	DRD3 agonist 35
COc1ccc(CN2CCC3CC2c2cc(Cl)ccc23)cc1 (stereo not drawn)	DRD3 antagonist -59 (no result: B2AR arrestin)
Cc1cc(NCc2ccc(Cl)cc2)n2cnnc2n1	none (no result: B2AR arrestin, Giardia killer, DRD3 antagonist)
O=C(Nc1nc2ccccc2s1)c1cnccn1	none
c1ccc(C2CCC(N3CCN(c4ccccc4)CC3)CC2)cc1 (stereo not drawn)	DRD3 antagonist -52
CCOC(=O)/C=C/C(=O)Nc1cccc([N+](=O)[O-])c1	none
CC1=CC(=O)c2ccccc2C1=O	DRD3 antagonist -53
CCC(=O)Nc1nnc(-c2cccs2)s1	none
COc1ccccc1CNC(=O)c1oc2c(c1C)-c1nn(Cc3ccc(Cl)cc3)cc1CC2	none (no result: B2AR arrestin, Giardia killer, DRD3 antagonist)
O=[N+]([O-])c1cccc(SSc2cccc([N+](=O)[O-])c2)c1	DRD3 antagonist -69 (no result: B2AR arrestin)
Cc1ccc(NCc2ccccc2O)cc1	none
C=CCN(CC=C)C(=S)NC(=O)c1ccc(OC)cc1	B2AR arrestin inconclusive, DRD3 antagonist -69
CCOC(=O)N1CCC(Nc2c(Nc3cccc(CC)c3)c(=O)c2=O)CC1	DRD3 antagonist -62
O=C(NCc1ccccc1)C(CCc1ccccc1)n1c(=O)c(-c2ccccc2)nc2ccccc21 (stereo not drawn)	DRD3 antagonist -71 (no result: B2AR arrestin, Giardia killer)
CCN(CC)S(=O)(=O)c1ccc2c(c1)N(CC(=O)N1CCN(c3ccc(OC)cc3)CC1)C(=O)CO2	none (no result: B2AR arrestin, Giardia killer, DRD3 antagonist)
C/C(=N\NC(=O)c1ccc(F)cc1)c1ccccn1	DRD3 antagonist -113
OCC1(CCc2ccccc2)CCCN(CCCC(F)(F)F)C1 (stereo not drawn)	DRD3 antagonist inconclusive
N#C/C(=C(/O)c1ccc([N+](=O)[O-])o1)c1nc2ccccc2[nH]1	Giardia killer -92, DRD3 antagonist inconclusive
CCCc1nnc(NC(=O)Cc2coc3c(C)c(C)ccc23)s1	none (no result: B2AR arrestin, Giardia killer, DRD3 antagonist)
CCc1ccc(C(=O)Nc2cccc(-c3nc4cc(C(C)C)ccc4o3)c2)cc1	none (no result: B2AR arrestin, Giardia killer, DRD3 antagonist)
COc1cccc(/C=N/Nc2ncccc2[N+](=O)[O-])c1OC	DRD3 antagonist inconclusive
O=C(c1cc2ccccc2oc1=O)N1CCN(c2ccc(F)cc2)CC1	none (no result: B2AR arrestin, Giardia killer, DRD3 antagonist)
Cc1ccc2c(c1)NC(=O)C(CC(=O)NCCCN1CCN(c3cc(Cl)ccc3C)CC1)O2 (stereo not drawn)	DRD3 antagonist -72
Cc1ccc(OCCNCC(O)COc2ccccc2)cc1 (stereo not drawn)	DRD3 antagonist -83
COc1ccccc1N1CCN(Cc2nc(N)nc(Nc3ccc(C)c(Cl)c3)n2)CC1	none
CC1CCc2noc(NC(=O)c3ccccc3[N+](=O)[O-])c2C1 (stereo not drawn)	none (no result: B2AR arrestin, Giardia killer, DRD3 antagonist)
Cc1ccc(CNC(=O)c2cn(C)c3ccc(S(=O)(=O)N4CCC(C)CC4)cc3c2=O)cc1	none (no result: B2AR arrestin, Giardia killer, DRD3 antagonist)
Cc1ccccc1C(=O)NNC1=NCCC1	none
Cc1cc(-c2csc(N)n2)c(C)n1CCC(C)C	none
O=C(C1=C[C@H](c2ccc(C(F)(F)F)cc2)C[C@H](OCc2ccc(CO)cc2)O1)N1CCCCCCC1	DRD3 antagonist -72.3
CCc1ccc(C2c3[nH]c4ccccc4c3CCN2C(=O)CN2CCN(CC)CC2)cc1 (stereo not drawn)	DRD3 antagonist -55
COc1ccc(C[C@H]2CN3C(=NC[C@@H]3C(C)C)N2CCNC(=O)c2ccc(C)c(Br)c2)cc1	DRD3 antagonist -64
CCOc1ccc(CCNC(=O)c2cnc3c(-c4ccc(F)cc4)c(C)nn3c2C)cc1OCC	none (no result: B2AR arrestin, Giardia killer, DRD3 antagonist)
Cc1ccccc1OCCCN1CCOCC1	none
COc1ccc(C2Nc3ccccc3C(=O)N2Cc2ccco2)cc1COc1c(C)cccc1C (stereo not drawn)	none (no result: DRD3 agonist, B2AR arrestin, DRD3 antagonist)
c1ccc2c(c1)OCC(c1nnc3sc(-c4cnccn4)nn13)O2 (stereo not drawn)	DRD3 agonist 30
Cc1cc(C)c(NC(=O)C2CCCN(C(=O)c3cnn(-c4ccccc4)c3-n3cccc3)C2)c(C)c1 (stereo not drawn)	none (no result: B2AR arrestin, Giardia killer, DRD3 antagonist)
O=c1n(-c2ccccc2)c(=O)n2n1CCCC2	DRD3 agonist 42, DRD3 antagonist inconclusive
O=C(CCN1CCc2ccccc2C1)c1ccc2c(c1)OCCO2	DRD3 antagonist -88
CN(C)c1nc(C=C(C#N)C#N)c(Cl)n1-c1ccc(F)cc1	DRD3 antagonist -64
COc1ccc(C(C)(C)C)cc1NC(=O)COC(=O)c1cc(SC)ccc1Cl	none
O=C(N/N=C\c1cc2c(cc1Cl)OCO2)c1cccnc1	none
c1ccc(COc2ccc(OCCCCN3CCCCC3)cc2)cc1	DRD3 antagonist -72.0
Cc1ccc(-n2ncc3c(N4CCN(Cc5ccccc5)CC4)ncnc32)cc1C	DRD3 agonist 33 (no result: B2AR arrestin, Giardia killer, DRD3 antagonist)
O=C(NC1CC(=O)N(c2cccc(F)c2)C1)C1CC1 (stereo not drawn)	none (no result: B2AR arrestin, Giardia killer, DRD3 antagonist)
COc1ccc(C2CC(=O)Oc3c(C(CCN4CCCCC4)c4ccc(N(C)C)cc4)c(OC)cc(OC)c32)cc1 (stereo not drawn)	DRD3 antagonist -58

Screening data as filed in PubChem.
